Assay results reported in publication PMC7819943, “Rice protein-binding microarrays: a tool to detect cis-acting elements near promoter regions in rice”.
Over roughly 39,000 sequences, “fluorescence intensity (a.u.)” has its median near 4,300; the highest 2% begin near 39,000. The entries come from a sample that favours the highest values as a whole.

target: T1, OsSMF1 (Oryza sativa, UniProt Q6ZLB0 1-436); experiment: protein-binding microarray (RPBM); PBS, 2% BSA, 51.3 ng/ul salmon testes DNA, 50 uM zinc acetate, 200 nM TF, 25 C, 1 h; high values mean tight binding; settings: protein: recombinant; tags: N-terminal polyhistidine and DsRed monomer fusion (pET32a); chain copies: 2; label: CyDye5-dUTP incorporated in the synthesized complementary strand; 3' TTTTT single-stranded linker to array surface; dsDNA, one strand shown
T1 sequence: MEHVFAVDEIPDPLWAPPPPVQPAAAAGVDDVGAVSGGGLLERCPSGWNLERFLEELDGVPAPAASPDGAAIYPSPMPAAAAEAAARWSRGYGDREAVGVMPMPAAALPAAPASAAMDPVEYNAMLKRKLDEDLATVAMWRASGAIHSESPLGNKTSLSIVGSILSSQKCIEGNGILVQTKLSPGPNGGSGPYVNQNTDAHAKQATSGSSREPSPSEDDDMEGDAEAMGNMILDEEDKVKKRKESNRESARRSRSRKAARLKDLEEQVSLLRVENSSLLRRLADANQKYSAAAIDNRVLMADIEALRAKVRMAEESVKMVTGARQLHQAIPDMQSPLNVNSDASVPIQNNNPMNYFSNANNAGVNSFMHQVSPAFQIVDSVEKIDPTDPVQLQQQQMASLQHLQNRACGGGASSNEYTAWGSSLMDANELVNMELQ
Outline: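 The binding signal for each feature is its fluorescence intensity in arbitrary units. An Axon 4000B scanner was used to read a custom Agilent array that had been made double-stranded with Cy5-dUTP primer extension, blocked with 2% BSA, incubated at 25 °C for 1 h with 200 nM protein in PBS, 2% BSA, salmon testes DNA and 50 µM zinc acetate, and washed. The protein was an N-terminal polyhistidine–DsRed transcription factor fusion from E. coli BL21-CodonPlus, purified on Ni–NTA.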

| Sequence | binding signal |
| --- | --- |
| CTCCTTGACAACCAGCACCGATCCCTGAGTCACCCAACGACGGAGTCACCTAGTGCAG | 6120 fluorescence intensity (a.u.) |
| TTAACGTGTACCACTACATGCATGCAGTGACGACAGTCAGCGGAGTCACCTAGTGCAG | 3150 fluorescence intensity (a.u.) |
| GCGTGCCGAAGGTGTGTCCCCTGCACCGGCTCCGGCAGGTCGGAGTCACCTAGTGCAG | 9960 fluorescence intensity (a.u.) |
| CCCTTCCTTCCTTCCTTTGCATCATCATCATCAACCCAATCGGAGTCACCTAGTGCAG | 4440 fluorescence intensity (a.u.) |
| AATGTAGGCACCATACCATGACTGTTTTCACACATTGTACCGGAGTCACCTAGTGCAG | 3580 fluorescence intensity (a.u.) |
| TGCGAGGTGGTGGTGATTGCTTCGTCGGCTGTTGATTTCTCGGAGTCACCTAGTGCAG | 3300 fluorescence intensity (a.u.) |
| TACGAATTATGTAATTTGTTTTGTTATTAGTGTACATCTACGGAGTCACCTAGTGCAG | 4070 fluorescence intensity (a.u.) |
| GATCAGATCGCACGCTGAGACGTATAGACGACGTGGGTCCCGGAGTCACCTAGTGCAG | 4650 fluorescence intensity (a.u.) |
| GTGCCTGCTCGATCGAGTCGTGGCGGCGGCGGAGTCAACTCGGAGTCACCTAGTGCAG | 3370 fluorescence intensity (a.u.) |
| GGGCGGAGCTGGTGCGGAGGGTGGCGTGGCAGCTCGAGGACGGAGTCACCTAGTGCAG | 5260 fluorescence intensity (a.u.) |
| GATAGGAGGGGATAACTTGTTTCATATTTTGTGCCGGGTTCGGAGTCACCTAGTGCAG | 3710 fluorescence intensity (a.u.) |
| ATGTCGTAGCTTTTAATTATATACTACTATAAATTTGATTCGGAGTCACCTAGTGCAG | 43700 fluorescence intensity (a.u.) |
| ACAGGCATAGAGGCTGCTGACACACACCATCCGATCTGTCCGGAGTCACCTAGTGCAG | 4990 fluorescence intensity (a.u.) |
| ATATAGATCATCATCAAGACTACGTATTATTCACTATTCACGGAGTCACCTAGTGCAG | 3160 fluorescence intensity (a.u.) |
| TCGACCCACCGTCTGCCACGTCAGCTTGCCGCCCACCAATCGGAGTCACCTAGTGCAG | 28900 fluorescence intensity (a.u.) |
| CTCGGCTGTTGCGCCTTCGTTTTGCACCGAGGCTGTGCTACGGAGTCACCTAGTGCAG | 55500 fluorescence intensity (a.u.) |
| TTACAGGATTATATATCATGTTTATCTATTCGTCTTACTACGGAGTCACCTAGTGCAG | 39500 fluorescence intensity (a.u.) |
| CATCGGACGGCCCATGTAGCCCAACTCCTCCGCTGCCACGCGGAGTCACCTAGTGCAG | 3410 fluorescence intensity (a.u.) |
| TCAAGATCCAACAGCTTGTCTCGTGCTCGTCACAGCTTCTCGGAGTCACCTAGTGCAG | 3230 fluorescence intensity (a.u.) |
| GAGTCGTTATCTGCATTGATGTGTCTCCTGACTCCTGAGACGGAGTCACCTAGTGCAG | 3840 fluorescence intensity (a.u.) |
| ACTTTGTACTAGTTTTCATATTATGTCATTCTTTAACCATCGGAGTCACCTAGTGCAG | 3650 fluorescence intensity (a.u.) |
| CATGTCGACATGTTCACAAGCGGTACCAAGAGTCAAGACACGGAGTCACCTAGTGCAG | 45800 fluorescence intensity (a.u.) |

| Sequence | binding signal |
| --- | --- |
| TTTGAAACCCCTCCTCCTCCTCCTTCCCCAACACACAATCCGGAGTCACCTAGTGCAG | 3250 fluorescence intensity (a.u.) |
| TTGTCGTCCACGCCGCCATCTCCTTGGTCATCCGCAACAACGGAGTCACCTAGTGCAG | 3430 fluorescence intensity (a.u.) |
| CATATAATTGATAGCAGCATGACAGATTGCCAGTTAGCCGCGGAGTCACCTAGTGCAG | 3290 fluorescence intensity (a.u.) |
| CATATATGGACAGGCAACGGCATGTCGTGTTCGTACAAATCGGAGTCACCTAGTGCAG | 3190 fluorescence intensity (a.u.) |
| TAGATTGCTTTTCAGTGAAACTACGTGCACATATGCATGCCGGAGTCACCTAGTGCAG | 3250 fluorescence intensity (a.u.) |
| TATACAAGTCAGCTGCTGCTCGATCTTGTCATGAGAGCCCCGGAGTCACCTAGTGCAG | 5140 fluorescence intensity (a.u.) |
| TGGCCATCGCCTACGGTGAGCAGTCATCGTCGTCCATCCGCGGAGTCACCTAGTGCAG | 4090 fluorescence intensity (a.u.) |
| CGGAGGGAGTATAAAAGAACAATACTTCTATAAATTTTGTCGGAGTCACCTAGTGCAG | 40300 fluorescence intensity (a.u.) |
| ATTAGTTTTATTAAATCTTACATTGAATATATTTTGATAACGGAGTCACCTAGTGCAG | 3390 fluorescence intensity (a.u.) |
| TACCACTATCGGAAGTTTTGGTTGTGACGTCCACAATTCCCGGAGTCACCTAGTGCAG | 3760 fluorescence intensity (a.u.) |
| ACCACACCATCGAACATGGTGTAGCTCACGGTAGTCCCAACGGAGTCACCTAGTGCAG | 41000 fluorescence intensity (a.u.) |
| CTCGCTCGCCTGCCTCCCCACCTCACCAGCTCACCCCACGCGGAGTCACCTAGTGCAG | 4810 fluorescence intensity (a.u.) |
| CACGGACGCAAGGGGCCTGCTAAGCCTCTACAACGCAGCGCGGAGTCACCTAGTGCAG | 41800 fluorescence intensity (a.u.) |
| GCTATATATTTGTTGATCAGCTAGGCTGTCAGCAGTTTAGCGGAGTCACCTAGTGCAG | 3650 fluorescence intensity (a.u.) |
| TTTATATAATAGTTACTTACTATACTATTAATACTTGATTCGGAGTCACCTAGTGCAG | 16600 fluorescence intensity (a.u.) |
| AATAAGTGCAGTTGTGGGAATCCGTGTTGAACGTTTGACCCGGAGTCACCTAGTGCAG | 14300 fluorescence intensity (a.u.) |
| GTTAACAGTAAGTTATTCTTTGAACTCCATATATTTGTTCCGGAGTCACCTAGTGCAG | 3440 fluorescence intensity (a.u.) |
| AGTGAAGTCACAAGGAAGTGACGAGGATGAGGACGAGGAGCGGAGTCACCTAGTGCAG | 28700 fluorescence intensity (a.u.) |
| AGGAATGCATTTGTGGTGGGTGCAGGTGCGCGGGTGGCGACGGAGTCACCTAGTGCAG | 3340 fluorescence intensity (a.u.) |
| TCAAGTCATGAATTCTCCTATTTCAAGTCACTTCAGAAGTCGGAGTCACCTAGTGCAG | 3330 fluorescence intensity (a.u.) |
| CCAAAATCAGATATCTTAGGATTCATATCGATGTCCAACACGGAGTCACCTAGTGCAG | 19200 fluorescence intensity (a.u.) |
